Assay results published in PMC10954555.

target: Protein lin-37 homolog (UniProt Q96GY3); assay: cross-linking mass spectrometry; other
Sequence (Q96GY3 whole entry): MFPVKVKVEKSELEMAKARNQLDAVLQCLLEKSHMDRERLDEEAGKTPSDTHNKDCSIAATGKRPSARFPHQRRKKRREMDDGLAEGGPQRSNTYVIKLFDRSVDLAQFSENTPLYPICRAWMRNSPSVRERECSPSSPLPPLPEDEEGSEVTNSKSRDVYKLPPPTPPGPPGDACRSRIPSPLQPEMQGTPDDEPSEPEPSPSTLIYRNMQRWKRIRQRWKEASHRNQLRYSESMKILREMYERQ

Listed as a hit, yes:
Protein lin-54 homolog, Q6MZP7
Protein lin-9 homolog, Q5TKA1
Protein lin-52 homolog, Q52LA3

target: Transcriptional repressor p66-beta (UniProt Q8WXI9); assay: other; cross-linking mass spectrometry; other
Sequence (Q8WXI9 whole entry): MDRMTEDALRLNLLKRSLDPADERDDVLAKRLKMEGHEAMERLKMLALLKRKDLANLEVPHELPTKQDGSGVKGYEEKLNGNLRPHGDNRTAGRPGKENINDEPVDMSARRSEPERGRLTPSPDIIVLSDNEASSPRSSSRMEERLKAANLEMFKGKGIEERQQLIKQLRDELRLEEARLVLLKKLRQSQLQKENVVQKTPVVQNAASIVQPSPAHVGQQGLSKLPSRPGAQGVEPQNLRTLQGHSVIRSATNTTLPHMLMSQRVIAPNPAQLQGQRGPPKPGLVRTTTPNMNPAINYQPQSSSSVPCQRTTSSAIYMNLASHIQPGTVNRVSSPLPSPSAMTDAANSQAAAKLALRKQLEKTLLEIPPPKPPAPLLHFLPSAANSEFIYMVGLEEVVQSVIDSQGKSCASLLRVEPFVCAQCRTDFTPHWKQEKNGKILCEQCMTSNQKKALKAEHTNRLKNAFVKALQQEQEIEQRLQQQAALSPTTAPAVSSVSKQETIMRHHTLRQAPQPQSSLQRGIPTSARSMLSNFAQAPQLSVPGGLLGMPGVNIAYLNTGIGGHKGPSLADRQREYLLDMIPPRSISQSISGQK

Listed as a hit, yes:
ATP-dependent chromatin remodeler CHD4, Q14839
Metastasis-associated protein MTA2, O94776
Transcriptional repressor p66-alpha, Q86YP4
